Test results as given in ChEMBL document CHEMBL2218924, “A broad activity screen in support of a chemogenomic map for kinase signalling research and drug discovery” (Biochem J, 2013).

What was measured:
[1] = target: Protein kinase C alpha type (Homo sapiens) (UniProt P17252); details: at 1 µM
[2] = target: Protein kinase C alpha type (Homo sapiens) (UniProt P17252); details: at 10 µM
[3] = target: Protein kinase C beta type (Homo sapiens) (UniProt P05771); details: at 1 µM
[4] = target: Protein kinase C beta type (Homo sapiens) (UniProt P05771); details: at 10 µM
[5] = target: Protein kinase C beta type (Homo sapiens) (UniProt P05771); details: at 1 µM; remark: listed apart in the source
[6] = target: Protein kinase C beta type (Homo sapiens) (UniProt P05771); details: at 10 µM; remark: listed apart in the source
[7] = target: Protein kinase C gamma type (Homo sapiens) (UniProt P05129); details: at 1 µM
[8] = target: Protein kinase C gamma type (Homo sapiens) (UniProt P05129); details: at 10 µM
[9] = target: Protein kinase C delta type (Homo sapiens) (UniProt Q05655); details: at 1 µM
[10] = target: Protein kinase C delta type (Homo sapiens) (UniProt Q05655); details: at 10 µM

Chain of Protein kinase C delta type (Homo sapiens) (Q05655 whole entry, looked up): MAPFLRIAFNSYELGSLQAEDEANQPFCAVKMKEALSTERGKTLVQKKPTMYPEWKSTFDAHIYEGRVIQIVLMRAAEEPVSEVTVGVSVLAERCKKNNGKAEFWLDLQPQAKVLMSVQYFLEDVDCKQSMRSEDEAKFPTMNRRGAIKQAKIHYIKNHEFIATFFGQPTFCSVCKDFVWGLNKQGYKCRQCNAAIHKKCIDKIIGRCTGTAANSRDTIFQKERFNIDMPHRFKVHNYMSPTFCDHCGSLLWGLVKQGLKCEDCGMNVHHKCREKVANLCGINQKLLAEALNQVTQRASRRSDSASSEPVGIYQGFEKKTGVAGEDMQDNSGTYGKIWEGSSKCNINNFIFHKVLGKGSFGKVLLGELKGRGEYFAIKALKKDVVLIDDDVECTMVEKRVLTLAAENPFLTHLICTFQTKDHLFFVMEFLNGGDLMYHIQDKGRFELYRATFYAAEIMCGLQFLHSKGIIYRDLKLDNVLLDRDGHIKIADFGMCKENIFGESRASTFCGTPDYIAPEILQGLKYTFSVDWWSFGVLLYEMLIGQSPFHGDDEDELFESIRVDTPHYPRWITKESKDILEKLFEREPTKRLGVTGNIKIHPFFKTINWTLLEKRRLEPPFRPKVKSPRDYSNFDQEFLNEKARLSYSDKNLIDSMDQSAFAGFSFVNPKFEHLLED
Chain of Protein kinase C beta type (Homo sapiens) (P05771 2-671 limits assumed): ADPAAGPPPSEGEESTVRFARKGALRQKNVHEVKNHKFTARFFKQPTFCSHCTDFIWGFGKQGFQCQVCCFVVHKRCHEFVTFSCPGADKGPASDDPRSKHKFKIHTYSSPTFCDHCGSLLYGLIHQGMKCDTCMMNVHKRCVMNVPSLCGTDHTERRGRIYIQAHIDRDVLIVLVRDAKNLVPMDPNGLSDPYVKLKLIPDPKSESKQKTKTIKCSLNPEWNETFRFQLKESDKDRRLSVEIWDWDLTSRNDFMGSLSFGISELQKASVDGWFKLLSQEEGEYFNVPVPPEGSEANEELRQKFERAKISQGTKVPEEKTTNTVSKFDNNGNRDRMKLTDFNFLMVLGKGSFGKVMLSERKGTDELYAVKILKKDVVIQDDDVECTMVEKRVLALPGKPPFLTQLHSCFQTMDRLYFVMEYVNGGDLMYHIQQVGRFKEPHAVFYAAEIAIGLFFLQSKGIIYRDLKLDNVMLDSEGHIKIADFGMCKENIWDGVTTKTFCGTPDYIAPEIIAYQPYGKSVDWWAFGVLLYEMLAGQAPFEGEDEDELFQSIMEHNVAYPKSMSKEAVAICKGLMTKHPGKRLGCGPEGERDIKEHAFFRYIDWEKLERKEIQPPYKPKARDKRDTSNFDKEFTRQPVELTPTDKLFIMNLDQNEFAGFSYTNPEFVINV

SMILES | residual activity [1] [%] | residual activity [2] [%] | residual activity [3] [%] | residual activity [4] [%] | residual activity [5] [%] | residual activity [6] [%] | residual activity [7] [%] | residual activity [8] [%] | residual activity [9] [%] | residual activity [10] [%]
CN(C)c1ccc(/C=C2\C(=O)Nc3ccccc32)cc1 | 103 | 101 | 114 | 112 | 94 | 98 | 113 | 102 | 88 | 101
Oc1ccc(Nc2nc(-c3ccc(Cl)cc3)cs2)cc1 | 110 | 101 |  | 112 | 121 | 101 | 102 | 105 | 105 | 110
Nc1nc(Nc2ccc(S(N)(=O)=O)cc2)nn1C(=S)Nc1c(F)cccc1F | 51 | 18 | 84 | 38 | 88 | 78 | 71 | 66 | 10 | 9
COc1cc2ncnc(N3CCN(C(=O)Nc4ccc(Oc5ccccc5)cc4)CC3)c2cc1OC | 99 | 103 | 106 | 97 | 101 | 102 | 103 | 107 | 101 | 110
O=C1Nc2ccc(Br)cc2/C1=C\c1cc2c([nH]1)CCCC2 | 104 | 105 |  |  |  |  | 109 | 111 | 100 | 107
CC(C)n1cnc2c(NCc3ccccc3)nc(NCCCO)nc21 | 99 | 102 | 106 | 105 | 105 | 104 | 92 | 104 | 94 | 98
COc1ccc(S(=O)(=O)N(CCO)c2ccccc2CN(C)C/C=C/c2ccc(Cl)cc2)cc1 | 107 | 94 | 106 | 102 | 115 | 96 | 99 | 104 | 108 | 106
COc1cc2ncc(-c3ccccc3)nc2cc1OC |  |  | 131 | 124 | 97 | 96 |  |  |  | 
Cc1cccc(-c2[nH]c(C(C)(C)C)nc2-c2ccc3c(c2)OCO3)n1 |  |  |  |  |  |  |  |  | 98 | 101
O=C1NC(=O)/C(=C/c2ccc3c(c2)OC(F)(F)O3)S1 | 106 | 102 | 134 | 126 | 98 | 102 | 103 | 101 | 107 | 103
CC(=O)c1ccc(N2CCOCC2)cc1O | 101 | 102 | 107 | 101 | 100 | 93 | 109 | 108 | 101 | 103
O=C1c2ccccc2-[n+]2ccc3c([nH]c4ccccc43)c21 | 106 | 98 | 102 | 97 | 93 | 88 | 97 |  | 101 | 104
Nc1cccc(-c2cc3c(Oc4cccc(O)c4)ncnc3[nH]2)c1 |  | 97 |  |  | 104 | 95 | 98 | 101 | 100 | 95
COc1cc2ncnc(Nc3ccc(NC(=O)c4ccccc4)cc3)c2cc1OC |  | 107 |  |  | 100 | 94 |  |  | 107 | 102
COc1cccc(-c2cc(=O)c3ccccc3o2)c1N | 113 | 104 | 106 | 105 | 121 | 108 | 107 | 119 | 113 | 113
CN(C)CCCn1cc(C2=C(c3c[nH]c4ccccc34)C(=O)NC2=O)c2ccccc21 |  |  |  |  | 9 | 2 |  |  | 2 | -1
c1ccc(-c2n[nH]c3c2oc2ccccc23)cc1 |  |  |  |  | 96 | 98 |  |  |  | 
Cc1cc(Nc2nc(-c3ccccc3)nc3ccccc23)n[nH]1 |  | 63 | 109 |  | 106 |  |  | 51 |  | 
Nc1ccc2ncnc(NCCc3ccc(Oc4ccccc4)cc3)c2c1 | 103 | 103 | 137 | 113 | 118 | 104 | 87 | 111 | 106 | 111
N#C/C(=C(\N)Sc1ccc(N)cc1)c1ccccc1C(F)(F)F | 107 | 96 | 114 | 104 | 114 | 99 | 98 | 104 | 99 | 104
COc1ccc(C(=O)Nc2sc3c(c2C(N)=O)CCCC3)cc1OC | 106 | 100 | 109 | 94 | 111 | 101 | 117 | 104 | 101 | 104
Cc1ccc(S(=O)(=O)/C=C/C#N)cc1 | 88 | 93 | 98 | 102 | 104 |  | 99 | 87 | 101 | 105
Cn1cc(/C=C2\C(=O)Nc3ccc(S(N)(=O)=O)cc32)c2ccccc21 | 108 | 104 | 111 | 109 | 103 | 108 |  | 79 | 101 | 99
c1ccc(-c2n[nH]cc2-c2ccnc3ccccc23)nc1 |  |  |  |  | 101 | 94 |  |  | 94 | 92
COc1ccc(OC)c2c(=S)c3ccccc3[nH]c12 | 102 | 101 | 89 | 115 | 106 | 97 | 96 | 91 | 103 | 98
N#CCCc1ccc2c(c1)-c1[nH]c3ccc([N+](=O)[O-])cc3c1CC(=O)N2 |  |  |  |  |  |  |  |  | 68 | 57
Cc1nc(-c2ccccc2)c(-c2ccncc2)o1 | 113 | 101 | 109 | 95 | 106 | 101 | 108 |  | 101 | 90
N#CC(C#N)=C(N)/C(C#N)=C/c1ccc(O)cc1 |  |  | 120 | 122 | 96 | 90 |  | 79 |  | 
O=[N+]([O-])c1ccc(-c2nc(-c3ccc(F)cc3)c(-c3ccncc3)[nH]2)cc1 | 110 | 99 | 107 | 97 | 107 | 96 |  | 114 | 104 | 103
O=C1Nc2ccccc2/C1=C1/Nc2ccccc2/C1=N\OCCC(O)CO (stereo unspecified) | 96 | 65 | 108 |  | 97 | 99 | 81 | 74 |  | 
